Rows were chosen to be rich in hits. Some 2.4% of all compounds tested hit in one or more screens of this group.
FEN1 inh = blocks human flap endonuclease 1. P39748. Recombinant FEN1 flap cleavage, fluorescence, 15 min. Potency, µM (titrated, usually from 114 µM), actives largely listed as inhibitors. 0.35% of 390,000 active. AID 588795; also: nearly all actives have a fitted effect of over 65% in size
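Potency values derive from four-parameter Hill fits of normalized qHTS data. The reaction used 10 nM FEN1 preincubated 15 min at room temperature with compound, then 50 nM DNA substrate, read at 0 and 15 min.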
Pol eta inh-1 = DNA polymerase eta (human) inhibition; Q9Y253; recombinant Pol eta, fluorescent DNA replication assay; Potency, µM (titrated, usually from 114 µM), actives largely listed as inhibitors; 1.2% of 390,000 active
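Pol eta at 10 nM preincubated with compounds 15 min at room temperature; reaction started with fluorescent substrate (50 nM final) and read kinetically at 0 and 10 min.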
Pol kappa inh-1 = DNA polymerase kappa (human) inhibition | Q9UBT6 | Potency, µM (highest dose often 107 µM), hits mostly inhibitors | purified Pol kappa, fluorescent DNA synthesis assay, 10 min | 0.53% of 400,000 active
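Pol kappa 10 nM + cpd, 15 min RT; start w/ substrate 50 nM final; fluorescence kinetic read, 0 and 10 min. Neg ctrl: buffer, no enzyme.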
Pol beta inh = inhibitors of human DNA polymerase beta; Pol beta primer extension/strand displacement, fluorescence kinetic; Potency, µM (doses to about 114 µM), usual class: inhibitors; 1.3% of 340,000 active
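Values derive from four-parameter Hill fits of normalized kinetic data: reads at 0 and 10 min following addition of 50 nM substrate to 10 nM Pol beta preincubated 15 min with compound.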
Tb PGK inh = inhibitors of T. brucei phosphoglycerate kinase | P07378 | PGK/GAPDH coupled, Kinase-Glo luminescence, 60 min | Potency, µM (doses to about 57.5 µM), hits mostly inhibitors | 0.043% of 380,000 active | AID 602233; also: nearly all actives have a fitted effect of over 60% in size
Target sequence (P07378 whole entry, looked up): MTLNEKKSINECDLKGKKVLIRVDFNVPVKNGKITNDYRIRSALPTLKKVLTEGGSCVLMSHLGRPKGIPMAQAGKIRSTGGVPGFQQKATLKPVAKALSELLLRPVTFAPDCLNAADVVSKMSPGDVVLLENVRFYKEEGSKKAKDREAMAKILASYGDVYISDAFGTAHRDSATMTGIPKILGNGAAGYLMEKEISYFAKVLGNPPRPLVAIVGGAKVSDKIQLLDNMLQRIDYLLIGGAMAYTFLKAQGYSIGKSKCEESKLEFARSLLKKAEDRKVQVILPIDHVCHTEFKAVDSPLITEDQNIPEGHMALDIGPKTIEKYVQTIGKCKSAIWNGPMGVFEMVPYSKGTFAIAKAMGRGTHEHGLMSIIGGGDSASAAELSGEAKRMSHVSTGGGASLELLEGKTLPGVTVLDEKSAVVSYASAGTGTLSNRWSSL
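Luminescent ATP detection (Kinase-Glo Plus) follows a 60-minute room-temperature incubation, with wells lacking PGK as controls. Buffer: 100 mM TEA (pH 7.6), 5 mM MgCl2, 0.01% Tween-20. Coupling enzyme GAPDH (100 nM final) supplies unstable 1,3-BPG in-well.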
Pol iota inh = inhibitors of human DNA polymerase iota; Q9UNA4; Pol iota fluorescent replication assay, 10 min; Potency, µM (doses to about 115 µM), most hits filed as inhibitors; 1% of 390,000 active; AID 588590
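Pol iota at 10 nM preincubated 15 min with compounds at room temperature; reaction started with fluorescent substrate, 50 nM final. Fluorescence read kinetically at 0 and 10 min; buffer-only wells as negative control.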
TbPGK inh = TbPGK inhibition, hit validation; shares compounds with Pol kappa inh-1; Potency, µM (doses to about 57.5 µM), hits mostly inhibitors; 79% of 500 active; TbPGK coupled GAPDH assay, Kinase-Glo luminescence; also: nearly all actives have a fitted effect of over 65% in size
Pol iota confirm = Confirm cherry-picked inhibitors of human polymerase iota. shares compounds with Pol kappa inh-1. Pol iota primer extension, TAMRA/BHQ fluorescence. Potency, µM, hits mostly inhibitors. 77% of 1,500 active
Pol kappa inh-2 = confirmation of human DNA polymerase kappa inhibitors; shares compounds with Pol eta inh-1; 76% of 920 active; purified Pol-kappa, fluorescent strand-displacement substrate; Potency, µM, actives largely listed as inhibitors
Pol eta inh-2 = Pol eta (human) inhibition, cherry-pick confirmation | shares compounds with Pol eta inh-1 | Pol eta primer extension, TAMRA/BHQ fluorescence, 10 min | Potency, µM, most hits filed as inhibitors | 64% of 2,600 active | AID 720502
Numbers stand for hits; n = inactive; u = inconclusive; x = not tested or not shown; [ ] = another dose, or the depositor's remark. Calls follow the shape of the dose curve; as a rule, active = well fitted curve in the direction sought with a large enough effect; inconclusive = small, poorly fitted or top-dose-only effect, or another doubt; inactive = no such curve, though single readings can be large; an effect the other way counts as inactive or inconclusive.

SMILES	FEN1 inh	Pol eta inh-1	Pol kappa inh-1	Pol beta inh	Tb PGK inh	Pol iota inh	Pol iota confirm	Pol eta inh-2	others
CN1C(=O)/C(=C/c2ccc(C(=O)Nc3ccc(O)cc3C(=O)O)cc2)SC1=S	u	22µM	n	u	n	u	75	43
CCn1c(SC(C)C(=O)O)nc2sc3c(c2c1=O)CCC3 (stereo unspecified)	n	3.5µM	25µM	8.9µM	n	u	75	24
Clc1ccc2c(Cl)cc[n+](CCC3CCCCC3)c2c1	n	x	n	x	x	n	x	x
Cc1nnc(NC(=O)CCSCCC(=O)Nc2nnc(C)s2)s1	n	3.2µM	79µM	28µM	n	18µM	42	27	Pol kappa inh-2=21
COc1cccc(/C(O)=C2/C(=O)C(=O)N(Cc3cccnc3)C2c2ccco2)c1 (stereo unspecified)	n	n	n	u	n	u	x	x
COc1ccccc1NC(=O)C(C)OC(=O)C1CC(=O)N(c2ccc3c(c2)OCCO3)C1 (stereo unspecified)	n	n	n	n	n	n	x	x
O=C(Nc1cccc2nsnc12)c1ccc(-c2cccc(Cl)c2)o1	n	u	n	u	n	u	x	x
CCCCC[n+]1cccc2c3ccccc3ccc21	n	n	n	n	n	n	x	x
O=c1ccc2ccc(Oc3ccc([N+](=O)[O-])cc3Cl)cc2o1	n	n	n	n	n	n	x	x
COc1cc(/C=N/NC(=O)c2ccncc2)ccc1OCC(=O)Nc1ccccc1	n	n	n	n	n	n	x	x
COc1ccccc1NC(=O)Cn1c(O)c(N=NC(=O)c2ccccc2O)c2ccccc21	u	50µM	u	u	n	u	u	x	Pol kappa inh-2=u
Cc1ccccc1N=C1NC(=O)/C(=C/c2cccn2-c2cccc(C(=O)O)c2)S1	n	18µM	79µM	10µM	u	20µM	42	27	Pol kappa inh-2=27
O=C(O)c1ccc(-c2ccc(/C=C3\NC(=O)N(Cc4ccc(Cl)cc4)C3=O)o2)cc1	n	22.4µM	u	n	n	28.2µM	37.7	26.9
O=C1C(Cl)=C(NCCc2ccccc2)C(=O)c2ccccc21	u	22µM	n	x	n	3.5µM	47	48
Cc1ccc2c(c1)c(=O)c(S(=O)(=O)c1ccc(C)c(C)c1)cn2CC(=O)Nc1ccccc1	n	n	n	n	n	n	x	x
COC(=O)c1ccc(COc2ccccc2/C=C/C(=O)c2ccc(OCC(=O)O)cc2)cc1	u	22µM	n	50µM	u	u	47	48
CC(Sc1ccsc1[N+](=O)[O-])C(=O)NCc1ccccc1 (stereo unspecified)	x	x	x	n	x	x	x	x
COc1ccc(/C=C2\C(=N)N3N=C(CC(=O)N4CCOCC4)SC3=NC2=O)cc1	n	n	n	n	n	u	x	x
O=C(/C=C/c1ccc2c(c1)OCO2)c1cccs1	x	x	n[19.4 µM]	x	x	x	x	x
CN1CCO/C1=C(\C(Cl)=C(Cl)Cl)[N+](=O)[O-]	n	n	n	n	n	n	x	x
CCc1nnc(NC(=O)CSc2nc(-c3ccccc3)cc(-c3ccc(F)cc3)c2C#N)s1	n	n	n	n	n	n	x	x
CN(C)c1ccc(/C=C2\C=Cc3ccccc32)cc1N	n	x	n	x	x	n	x	x
O=C(O)c1cccc(NC(=S)N/N=C/c2ccccc2OCc2cccc(Br)c2)c1	n	20µM	n	n	n	u	u	48
O=c1[nH]c2ccc(NCc3ccccc3OCc3ccc(Cl)cc3)cc2[nH]1	n	n	n	n	n	n	x	x
O=C(O)c1[nH]c2ccccc2c1C(c1cc(Br)ccc1O)c1c(C(=O)O)[nH]c2ccccc12	u	50µM	u	79µM	n	u	u	u
SMILES	FEN1 inh	Pol eta inh-1	Pol kappa inh-1	Pol beta inh	Tb PGK inh	Pol iota inh	Pol iota confirm	Pol eta inh-2	others
Cc1ccc(C)n1-c1sc2c(c1C(=O)O)CCCC2	n	7.9µM	50µM	14µM	n	u	60	27
CCCCCCc1c(C)c2ccc(OCC(=O)N[C@@H](Cc3ccccc3)C(=O)O)cc2oc1=O	n	35µM	n	n	n	n	84	u
O=C1C=C(O)c2[nH]c(=O)ccc2C1=O	u	18µM	u	x	n	18µM	53	48	Pol kappa inh-2=24
CC(C)(C)n1ncc2c(=O)n(Cc3cc(C(F)(F)F)ccc3Cl)cnc21	n	x	n	x	x	n	x	x
COC(CNC(=O)C1CCN(S(=O)(=O)c2ccc3nc4c(c(C(=O)O)c3c2)CC(C)CC4)CC1)OC (stereo unspecified)	n	14µM	u	n	n	u	21	5.4
CC1=NN(c2ccc(S(=O)(=O)O)cc2C)C(=O)C1	n	u	n	n	n	n	x	x
CCCN1CCC(=O)N(C(CSc2ccc(Br)cc2)c2ccccc2)CC1 (stereo unspecified)	n	x	n	x	x	n	x	x
C/C(N)=C(/C#N)C(=O)CSc1nnc(Nc2ccccc2)s1	n	n	n	n	n	n	x	x
Cc1nnc(NC(=O)CSCc2cc(=O)c3ccccc3[nH]2)s1	n	50µM	n	u	n	79µM	67	u
CC(/C=C1\SC(=S)N(c2ccc(C(=O)O)cc2)C1=O)=C\c1ccccc1	n	22µM	n	n	n	20µM	38	43
CC(C)(C)n1ncc2c(=O)n(Cc3ccc(C#N)cc3F)cnc21	n	x	n	x	x	n	x	x
[O-][n+]1c2ccccc2[n+]([O-])c2cc(O)ccc21	u	18µM	u	22µM	u	u	u	u	TbPGK inh=33µM;Pol kappa inh-2=u
CCOc1ccc(/C=C/c2ccnc3ccccc23)cc1OCC	n	x	n	x	x	u	x	x
O=C1NN(c2ccc(Cl)c(Cl)c2)C(=O)/C1=C/c1ccc(-c2ccccc2C(=O)O)o1	u	20µM	39.8µM	31.6µM	u	5.01µM	18.9	30.1	Pol kappa inh-2=16.8
COc1ccc(N(Cc2cccs2)C(=O)c2ccc(Br)o2)cc1	n	n	n	n	n	n	x	x
COCCN1C(=O)C(=O)/C(=C(/O)c2cccc(OC)c2)C1c1ccco1 (stereo unspecified)	n	10µM	u	32µM	u	u	u	60
O=C(CCNS(=O)(=O)c1ccc(Br)cc1)NCCc1ccccc1	n	n	n	n	n	n	x	x

Screening data as filed in PubChem.
